Consider 35 targets from the supplement of paper PMC11482750.

± gives the standard deviation of the averaged measurements.

Compound in this assay: C=CCN=C=S [allyl isothiocyanate]
The assay can be described thus: control-subtracted net OSN firing rate; higher = stronger neuronal activation. The following applies: odorant dilution (vol/vol): 1/100. In a few lines: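 Fed female flies 1–5 days old, Scaptomyza species or D. melanogaster wild-type, mutant or at1 empty-neuron lines expressing Or42a homologs, were used for single sensillum recordings from palp or antennal olfactory sensory neurons. Each odorant, at 1:100 vol/vol in mineral oil or dimethyl sulfoxide with 20 μl applied to filter paper, was given as a 1 s pulse into a 16 ml/min filtered air stream. Spike counts over 0.5 s from 0.2 s after onset were background-subtracted, doubled and solvent-corrected, then averaged across replicates.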
As to Canton-S (D. melanogaster) ai3c, the “control-subtracted net OSN firing rate” value worked out at 6 ± 13 spikes/s.

Consider Canton-S (D. melanogaster) ab6b, for which the “control-subtracted net OSN firing rate” value was -5.33 ± 19 spikes/s.

For Canton-S (D. melanogaster) ai2b, the “control-subtracted net OSN firing rate” value was -1.14 ± 4.3 spikes/s.

As for Canton-S (D. melanogaster) ab8b, the “control-subtracted net OSN firing rate” value is 45.4 ± 36 spikes/s.

As for Canton-S (D. melanogaster) ab1a, the “control-subtracted net OSN firing rate” value was -3.67 ± 15 spikes/s.

Turning to Canton-S (D. melanogaster) ab1b, the “control-subtracted net OSN firing rate” value is 15.3 ± 20 spikes/s.

Consider Canton-S (D. melanogaster) ab10b, for which the “control-subtracted net OSN firing rate” value was found to be 0.4 ± 5.7 spikes/s.

Take Canton-S (D. melanogaster) ab2a: the “control-subtracted net OSN firing rate” value was -1.33 ± 2.4 spikes/s.

Take Canton-S (D. melanogaster) at1: the “control-subtracted net OSN firing rate” value was -0.286 ± 14 spikes/s.

Take Or42a- (D. melanogaster) pb1a: the “control-subtracted net OSN firing rate” value was -2.5 ± 4 spikes/s.

In the case of Canton-S (D. melanogaster) ab3a, the “control-subtracted net OSN firing rate” value was determined as 30 ± 16 spikes/s.

Canton-S (D. melanogaster) ab8a: the “control-subtracted net OSN firing rate” value came out at 31.1 ± 18 spikes/s.

TrpA1- (D. melanogaster) pb1a: the “control-subtracted net OSN firing rate” value stood at 152 ± 22 spikes/s.

Take Canton-S (D. melanogaster) ab1c: the “control-subtracted net OSN firing rate” value is -3.33 ± 11 spikes/s.

Regarding Canton-S (D. melanogaster) ab2b, the “control-subtracted net OSN firing rate” value is -6 ± 4 spikes/s.

Consider Canton-S (D. melanogaster) ab10a, for which the “control-subtracted net OSN firing rate” value was 8.8 ± 6.8 spikes/s.

Canton-S (D. melanogaster) ab1d: the “control-subtracted net OSN firing rate” value was -4.33 ± 9.1 spikes/s.

For Canton-S (D. melanogaster) at4c, the “control-subtracted net OSN firing rate” value was 1.33 ± 4.7 spikes/s.

Turning to Canton-S (D. melanogaster) at4b, the “control-subtracted net OSN firing rate” value was -3 ± 6.5 spikes/s.

With Canton-S (D. melanogaster) ab3b, the “control-subtracted net OSN firing rate” value was -4.33 ± 7.5 spikes/s.

For the target Canton-S (D. melanogaster) ai2a, the “control-subtracted net OSN firing rate” value amounted to 4 ± 7.8 spikes/s.

For the target Canton-S (D. melanogaster) at4a, the “control-subtracted net OSN firing rate” value is -3 ± 7.5 spikes/s.

In the case of Canton-S (D. melanogaster) ab4b, the “control-subtracted net OSN firing rate” value is -2.57 ± 3.2 spikes/s.

In the case of Canton-S (D. melanogaster) ab9a, the “control-subtracted net OSN firing rate” value worked out at 41 ± 45 spikes/s.

For Canton-S (D. melanogaster) ab7b, the “control-subtracted net OSN firing rate” value is -5.14 ± 9.4 spikes/s.

As to Canton-S (D. melanogaster) ab7a, the “control-subtracted net OSN firing rate” value is -8.86 ± 13 spikes/s.

In the case of Canton-S (D. melanogaster) ab4a, the “control-subtracted net OSN firing rate” value came out at 83.1 ± 18 spikes/s.

Turning to Canton-S (D. melanogaster) ab6a, the “control-subtracted net OSN firing rate” value was found to be 2.67 ± 5.9 spikes/s.

As to Canton-S (D. melanogaster) ab9b, the “control-subtracted net OSN firing rate” value stood at 2.33 ± 17 spikes/s.

Canton-S (D. melanogaster) ai3b: the “control-subtracted net OSN firing rate” value worked out at 3.67 ± 7.3 spikes/s.

In the case of Canton-S (D. melanogaster) ai3a, the “control-subtracted net OSN firing rate” value is 0.667 ± 6 spikes/s.

For w1118 (D. melanogaster) pb1a, the “control-subtracted net OSN firing rate” value came to 91.3 ± 46 spikes/s.

On to Canton-S (D. melanogaster) ab5b, for which the “control-subtracted net OSN firing rate” value is -3.14 ± 11 spikes/s.

Turning to Or67dGal4, UAS-Sfla Or42a4 at1, the “control-subtracted net OSN firing rate” value was 131 ± 22 spikes/s.

Turning to Canton-S (D. melanogaster) ab5a, the “control-subtracted net OSN firing rate” value is -2 ± 7.1 spikes/s.
